KB-V1 MDR tox: kills drug-selected multidrug resistant KB-V1 cells. KB-V1 MDR cells viability, CellTiter-Glo, 72 h. Potency, µM (highest dose often 46.1 µM), actives largely listed as cytotoxic. 3.4% of 400,000 active; also: nearly all actives have a fitted effect of over 60% in size
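Following 72 h at 37 degrees C with compound, KB-V1 cell viability was read by CellTiter-Glo luminescence, medium being phenol-red-free DMEM plus 10% FBS; concentration-response parameters came from normalized, curve-fitted qHTS data.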
HT1080NT lethal: kills 2HG-producing HT-1080-NT fibrosarcoma cells; HT-1080-NT fibrosarcoma viability, CellTiter-Glo ATP luminescence, 48 h; Potency, µM (top dose mostly 46.1 µM), without a hit: at the highest dose activity, negative = less viability, hits mostly cytotoxic; 1.6% of 360,000 active;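 also: NT is the 2HG producing partner of a matched IDH1 knockdown line; 0% = DMSO-treated cells and -100% = media-only wells without cells; nearly all actives have a fitted effect of over 55% in size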
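750 cells/well, RPMI + 5% FBS; 2 h settle, compound pin-transfer, 48 h at 37 degrees C. CellTiter-Glo 10 min RT, luminescence. Normalized to DMSO and media-only wells.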
KB-3-1 cytotox: KB-3-1 parental cell cytotoxicity | KB-3-1 viability, CellTiter-Glo ATP luminescence, 72 h | Potency, µM (highest dose often 46.1 µM), most hits filed as cytotoxic | 1.4% of 400,000 active | AID 1347075; also: nearly all actives have a fitted effect of over 60% in size
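Screening of KB-3-1 cells (DMEM, 10% FBS, phenol-red free) ran from lowest to highest compound concentration; after 72 h at 37 °C viability was read luminescently and curves fitted.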
HT1080 IDH1KD tx: kills HT-1080 cells with IDH1 knockdown; AID 686971; HT-1080 IDH1 knockdown viability, ATP luminescence, 48 h; 2% of 360,000 active; Potency, µM (series often up to 46.1 µM), inactives show at the top dose activity, negative = toxicity, usual class: cytotoxic;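 also: 0% = DMSO wells and -100% = cell-free medium wells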
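Luminescent ATP read-out (CellTiter-Glo, 10 min at room temperature) after 48 h compound exposure at 37 °C gave viability of IDH1-knockdown HT-1080 cells. Activity was normalised to DMSO and cell-free wells, then fitted as concentration-response curves.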
* = called active by the depositor; i = inactive; ? = inconclusive; / = not tested or not shown. The list is not random: actives were taken first. Their share in the collection is about 5.7%. Calls follow the shape of the dose curve; as a rule, active = well fitted curve in the direction sought with a large enough effect; inconclusive = small, poorly fitted or top-dose-only effect, or another doubt; inactive = no such curve, though single readings can be large; an effect the other way counts as inactive or inconclusive. Unless noted, % is scaled to controls: 0 for no effect and ±100 for the full control effect; potency is read from the fitted curve at half-maximal effect.

SMILES	KB-V1 MDR tox	HT1080NT lethal	KB-3-1 cytotox	HT1080 IDH1KD tx
O=S(=O)(c1ccccc1)N1CCN(C2CCN(Cc3ccccc3)CC2)CC1	i	-2%	i	-6%
COc1cccc(-c2cc(C(=O)Nc3cnn(Cc4ccc(Cl)cc4Cl)c3)no2)c1	i	/	i	/
CC(=O)c1cccc(-c2ccnc3c2CC(C(=O)Nc2ccc4c(c2)OCO4)O3)c1 (stereo unspecified)	?	?	6.5µM*	2.3µM*
CC(=O)Nc1cccc(-c2ccnc3c2CC(C)(C(=O)NCc2cccc(Cl)c2)O3)c1 (stereo unspecified)	?	?	15µM*	?
COc1ccc(NC(=S)NC(=O)c2ccc3c(c2)OCCO3)cc1	i	-4%	i	-3%
CC1CCCCN1C(=O)COC(=O)c1ccc(S(C)(=O)=O)c([N+](=O)[O-])c1 (stereo unspecified)	i	/	?	/
COc1ccccc1-n1cc(-c2ccc(C)cc2)[nH]c1=S	23µM*	10µM*	?	?
CCN(CCNCC(O)COc1ccccc1C(C)C)c1cccc(C)c1 (stereo unspecified)	?	21µM*	i	18µM*
COc1cccc(/C=N/NC(=O)c2cc3c(OC)ccc(OC)c3[nH]2)c1O	i	?	?	26µM*
O=C(NC(c1ccccc1)c1ccsc1)C1CCN(Cc2ccc(Cl)c(Cl)c2)CC1 (stereo unspecified)	i	9%	i	4%
COc1ccc2cc(CNCCOCCOCCNCc3ccc4cc(OC)ccc4c3)ccc2c1	9.2µM*	?	7.3µM*	16µM*
CN(C)/C=C/C(=O)c1ccc(Cl)cc1	i	0%	i	-24%
C=C(C)Cn1c(SCC(=O)c2ccc(OC)cc2)nc2sc3c(c2c1=O)CCCC3	i	/	i	/
O=C(NNc1ccc(C(F)(F)F)cc1[N+](=O)[O-])c1ccc(NS(=O)(=O)c2ccc(F)cc2)cc1	i	?	i	21µM*
O=C(N/N=C/c1cn(Cc2ccccc2)c2ccccc12)c1cc(O)cc(O)c1	i	-19%	i	?
Cc1ccc(S(=O)(=O)N2CCN(c3ncnc4scc(-c5ccc(F)cc5)c34)CC2)cc1	i	-18%	i	-14%
COc1ccccc1N1CCN(C(=O)c2sc3ncnc(N4CCN(c5ccccn5)CC4)c3c2C)CC1	23µM*	15µM*	?	29µM*
CCc1ccc(NC(=O)c2sc3nc(C)c(Cl)c(C)c3c2NC(=O)c2ccccc2)cc1	i	/	i	/
COc1ccc(S(=O)(=O)n2nc(C)c(S(=O)(=O)N3CCCCCC3)c2C)cc1C	?	/	i	/
Cc1c(Br)c([N+](=O)[O-])nn1CCCC(=O)Nc1sc2c(c1C(N)=O)CCC(C)C2 (stereo unspecified)	8.2µM*	2%	?	-3%
O=C(C=Cc1ccccc1O)c1ccccc1O	?	23µM*	?	18µM*
Cc1ccc(Sc2c(C)nn(C(=O)c3ccc(Cl)cc3)c2C)cc1	i	/	i	/
COc1ccc(/C=N/OC(=O)Nc2ccccc2OC)cc1	9.2µM*	9.2µM*	10µM*	5.8µM*
COC(=O)c1[nH]c2ccc(Br)cc2c1NC(=O)C(C)N1CCN(C2CCCCC2)CC1 (stereo unspecified)	?	?	?	21µM*
O=S(=O)(c1ccc2c(c1)nc(COc1ccc(Cl)cc1)n2CC1CCCO1)N1CCOCC1 (stereo unspecified)	23µM*	3%	i	-1%
SMILES	KB-V1 MDR tox	HT1080NT lethal	KB-3-1 cytotox	HT1080 IDH1KD tx
CN(C)c1ccc(CNC(=O)C2CCN(Cc3cc4ccccc4n3Cc3ccccc3)CC2)cc1	i	/	i	/
COc1ccc(CNC(=O)c2ccc3c(c2)N(C)C(=O)C2CCCCN32)cc1OC (stereo unspecified)	i	/	i	/
COC(=O)c1ccc(C(=O)NC(=S)Nc2nc3c(s2)CC(C)CC3)cc1 (stereo unspecified)	?	13%	16µM*	7%
CCn1c2ccccc2c2cc(NC(=O)CSc3nnc(-c4cccc(C)c4)o3)ccc21	?	-3%	23µM*	-2%
CCc1nnc(NC(=O)c2nc(S(=O)(=O)Cc3cccc(C)c3)ncc2Cl)s1	?	23µM*	21µM*	10µM*
Cc1cc(NC(=O)CSc2nc3c(C)ccc(C)c3cc2C#N)no1	i	-4%	i	-7%
COc1cccc(O)c1CN1CCC(C(=O)Nc2ccc(-c3cccc(C)c3)cc2)CC1	?	23µM*	18µM*	18µM*
NC(=S)N=Nc1c(O)n(CCCl)c2ccc(Cl)cc12	13µM*	-21%	?	?
CCc1ccc(NC(=O)c2ccc(NC(=O)C3CCCO3)cc2)cc1 (stereo unspecified)	23µM*	-8%	i	0%

Assay outcomes as filed in PubChem BioAssay.
